About 79,000 compounds went through this panel and 15% of them were active in at least one assay; those are over-represented in the sample as a whole. Active and inactive are the calls of the source. Cut-off read from the data, not from the text of the source: active = growth inhibition above about 70%; inactive = the rest.
Columns and labels:
[1] = NCI Yeast Anticancer Drug Screen. Data for the rad52 strain (AID 147);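 note: 0% = growth of vehicle-treated control cultures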; conditions: S. cerevisiae rad52 mutant growth inhibition, active compounds read high
Method in brief: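 Compounds are applied to a genetically defined yeast strain lacking normal DNA damage repair, and inhibition of growth is expressed relative to cultures given vehicle only.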

[2] = NCI Yeast Anticancer Drug Screen. Data for the wt1 strain (AID 149);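 note: 0% = growth of vehicle-treated wt1 cultures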; conditions: S. cerevisiae wt1 strain (SPY 50644) growth inhibition, active compounds read high
Method in brief: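 Compounds are added to wt1 yeast cultures. Growth is then measured. Inhibition is expressed relative to vehicle-treated controls.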

[3] = NCI Yeast Anticancer Drug Screen. Data for the rad50EPP+ strain (AID 151);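 note: 0% = growth of vehicle-treated control cultures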; conditions: S. cerevisiae rad50 mutant strain, active compounds read high
Method in brief: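 Compounds were applied to the rad50EPP+ yeast strain, which bears a defined DNA repair alteration, and growth inhibition was determined relative to vehicle-treated cultures.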

[4] = NCI Yeast Anticancer Drug Screen. Data for the rad50 strain (AID 155);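 note: 0% = growth of vehicle-only cultures of the same strain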; conditions: S. cerevisiae rad50 strain growth inhibition, active compounds read high
Method in brief: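 Inhibition values express reduced yeast growth in compound-treated cultures relative to vehicle-treated controls.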

[5] = NCI Yeast Anticancer Drug Screen. Data for the mec2-1 strain (AID 157); conditions: S. cerevisiae mec2-1 strain, active compounds read high
Method in brief: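 Strain: mec2-1 (DNA repair/cell cycle alteration). Compound exposure, then growth measured; inhibition expressed relative to vehicle.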

[6] = NCI Yeast Anticancer Drug Screen. Data for the sgs1 mgt1 strain (AID 161);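 note: 0% = growth of cultures given vehicle only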; conditions: S. cerevisiae sgs1 mgt1 strain, active compounds read high
Method in brief: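 Mutant yeast exposed to compound; growth scored against vehicle-only wells.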

[7] = NCI Yeast Anticancer Drug Screen. Data for the CLN2oe strain (AID 163);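 note: 0% = growth of vehicle-only control cultures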; conditions: S. cerevisiae CLN2oe strain, active compounds read high
Method in brief: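 Growth of a genetically modified yeast strain is measured after compound exposure and compared with cultures given vehicle alone.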

[8] = NCI Yeast Anticancer Drug Screen. Data for the cln2 rad14 strain (AID 165);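 note: 0% = growth equal to vehicle treated cultures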; conditions: S. cerevisiae cln2 rad14 strain, active compounds read high
Method in brief: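 Compounds are applied to the cln2 rad14 yeast strain, and growth is then compared with that of vehicle-treated cultures to give inhibition.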

[9] = NCI Yeast Anticancer Drug Screen. Data for the bub3 strain (AID 167); conditions: S. cerevisiae bub3 mutant strain, active compounds read high
Method in brief: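 Steps: expose the mutant yeast strain to compound; grow alongside vehicle-treated cultures; measure growth; express inhibition against the vehicle cultures.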

[10] = NCI Yeast Anticancer Drug Screen. Data for the wt2 strain (AID 169);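 note: 0% = growth of vehicle-treated yeast cultures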; conditions: S. cerevisiae wt2 strain growth inhibition, active compounds read high
Method in brief: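 This strain belongs to a panel of yeast strains with defined genetic alterations in DNA damage repair or cell cycle control. Compounds are applied, and growth inhibition is measured against vehicle-treated cultures.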

[11] = NCI Yeast Anticancer Drug Screen. Data for the mlh1 strain (AID 171);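 note: 0% = growth of vehicle-treated control cultures of the same strain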; conditions: S. cerevisiae mlh1 strain growth inhibition, active compounds read high
Method in brief: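 Growth of the mutant yeast strain after compound exposure, expressed as inhibition relative to vehicle-only controls.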

[12] = NCI Yeast Anticancer Drug Screen. Data for the sgs1 strain (AID 173);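 note: 0% = growth of vehicle-only control cultures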; conditions: S. cerevisiae sgs1 mutant, active compounds read high
Method in brief: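 Growth of a yeast strain bearing a defined genetic alteration is measured after compound treatment. Inhibition is expressed relative to vehicle-only controls.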

[13] = NCI Yeast Anticancer Drug Screen. Data for the rad18 strain (AID 177); conditions: S. cerevisiae rad18 mutant growth inhibition, active compounds read high
Method in brief: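 Growth of the mutant yeast strain after compound exposure, normalised to vehicle-only cultures.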

[14] = NCI Yeast Anticancer Drug Screen. Data for the mgt1 strain (AID 153); conditions: S. cerevisiae mgt1 mutant growth inhibition, active compounds read high
Method in brief: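 Strain: mgt1 yeast, one of a set carrying defined DNA damage repair or cell cycle control alterations. Compound-treated growth compared with vehicle.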

[15] = NCI Yeast Anticancer Drug Screen. Data for the rad14 strain (AID 159);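 note: 0% = growth of vehicle-treated control cultures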; conditions: S. cerevisiae rad14 strain growth inhibition, active compounds read high
Method in brief: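 A mutant yeast strain defective in DNA damage repair is treated with compound; inhibition of its growth is scored against untreated, vehicle-exposed cultures.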

[16] = NCI Yeast Anticancer Drug Screen. Data for the mlh1 rad18 strain (AID 175); conditions: S. cerevisiae mlh1 rad18 strain growth inhibition, active compounds read high
Method in brief: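 Read-out is yeast growth inhibition, calculated against vehicle-only controls. The compound was applied to a strain engineered with DNA damage repair alterations.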

[17] = at 5.0 µM (retest, dose inferred, filed as 0.5)
[18] = at 50.0 µM (retest, dose inferred, filed as 5.0)

Measured: growth inhibition

COc1ccc2c(C)cc(N/N=C/c3sccc3C)nc2c1
inactive: [1]; at 1.2 µM -31% | [1]; at 3.7 µM -45% | [1]; at 11.0 µM -35% | [1]; at 33.0 µM 29% | [1]; at 100.0 µM 18% | [2]; at 1.2 µM -30% | [2]; at 3.7 µM -32% | [2]; at 11.0 µM -15% | [2]; at 33.0 µM 63% | [2]; at 100.0 µM 66% | [3]; at 1.2 µM -11% | [3]; at 3.7 µM -10% | [3]; at 11.0 µM -4% | [3]; at 33.0 µM 24% | [3]; at 100.0 µM 21% | [4]; at 1.2 µM -15% | [4]; at 3.7 µM -25% | [4]; [17] 22% | [4]; at 11.0 µM 23% | [4]; at 50.0 µM 68.5% | [5]; at 1.2 µM -22% | [5]; at 3.7 µM -28% | [5]; [17] 12% | [5]; at 11.0 µM -8% | [5]; at 33.0 µM 57% | [5]; at 50.0 µM 50% | [5]; at 100.0 µM 46% | [6]; [17] 19% | [6]; [18] 8% | [7]; at 1.2 µM -6% | [7]; at 3.7 µM -9% | [7]; at 11.0 µM 0% | [7]; at 33.0 µM 65% | [7]; at 100.0 µM 56% | [8]; [17] 4% | [8]; [18] -26% | [8]; at 50.0 µM 45.8% | [9]; at 1.2 µM -11% | [9]; at 3.7 µM 10% | [9]; [17] 13% | [9]; at 11.0 µM -7% | [9]; [18] -26% | [9]; at 50.0 µM 45.1% | [10]; at 1.2 µM 13% | [10]; at 3.7 µM -6% | [10]; at 11.0 µM 24% | [11]; at 1.2 µM -27% | [11]; at 3.7 µM -5% | [11]; at 11.0 µM -7% | [11]; at 33.0 µM 60% | [11]; at 100.0 µM 56% | [12]; at 1.2 µM -34% | [12]; at 3.7 µM -37% | [12]; at 11.0 µM 14% | [13]; at 1.2 µM 3% | [13]; at 3.7 µM -4% | [13]; at 11.0 µM 6%
active: [4]; at 33.0 µM 80% | [4]; [18] 92% | [4]; at 100.0 µM 73% | [5]; [18] 92% | [6]; at 50.0 µM 80.3% | [9]; at 33.0 µM 88% | [9]; at 100.0 µM 82% | [10]; at 33.0 µM 78% | [10]; at 100.0 µM 73% | [12]; at 33.0 µM 88% | [12]; at 100.0 µM 78% | [13]; at 33.0 µM 85% | [13]; at 100.0 µM 70%

O=C(Cc1ccccc1)c1ccc(O)cc1
inactive: [2]; at 1.2 µM -20% | [2]; at 3.7 µM -8% | [2]; at 11.0 µM 5% | [2]; at 33.0 µM 63% | [3]; at 1.2 µM 11% | [3]; at 3.7 µM 10% | [3]; at 11.0 µM -3% | [3]; at 33.0 µM 40% | [14]; at 1.2 µM -45% | [14]; at 3.7 µM -56% | [14]; at 11.0 µM -38% | [14]; at 33.0 µM 51% | [4]; at 1.2 µM -15% | [4]; at 3.7 µM -21% | [4]; at 11.0 µM 17% | [5]; at 1.2 µM -24% | [5]; at 3.7 µM -15% | [5]; at 11.0 µM 20% | [15]; at 1.2 µM -13% | [15]; at 3.7 µM -25% | [15]; at 11.0 µM -5% | [15]; at 33.0 µM 62% | [6]; [17] 1% | [7]; at 1.2 µM 5% | [7]; at 3.7 µM 15% | [7]; at 11.0 µM 22% | [7]; at 33.0 µM 53% | [8]; [17] 36% | [8]; at 50.0 µM 62.6% | [9]; at 1.2 µM -11% | [9]; at 3.7 µM -14% | [9]; [17] 44% | [9]; at 11.0 µM 24% | [9]; at 33.0 µM 69% | [10]; at 1.2 µM -10% | [10]; at 3.7 µM -17% | [10]; at 11.0 µM -10% | [10]; at 33.0 µM 58% | [11]; at 1.2 µM -13% | [11]; at 3.7 µM 0% | [11]; at 11.0 µM 23% | [11]; at 33.0 µM 68% | [12]; at 1.2 µM -15% | [12]; at 3.7 µM -39% | [12]; at 11.0 µM -5% | [12]; at 33.0 µM 59% | [16]; [17] 56%
active: [2]; at 100.0 µM 87% | [3]; at 100.0 µM 71% | [14]; at 100.0 µM 82% | [4]; [17] 81% | [4]; at 33.0 µM 74% | [4]; [18] 99% | [4]; at 50.0 µM 83.5% | [4]; at 100.0 µM 85% | [5]; [17] 78% | [5]; at 33.0 µM 70% | [5]; [18] 98% | [5]; at 50.0 µM 91.5% | [5]; at 100.0 µM 91% | [15]; at 100.0 µM 89% | [6]; [18] 88% | [6]; at 50.0 µM 94.2% | [7]; at 100.0 µM 85% | [8]; [18] 90% | [9]; [18] 97% | [9]; at 50.0 µM 92.7% | [9]; at 100.0 µM 89% | [10]; at 100.0 µM 87% | [11]; at 100.0 µM 89% | [12]; at 100.0 µM 88% | [16]; [18] 99% | [16]; at 50.0 µM 86.1%
